# Assay outcomes from PubChem.
# Shown are actives, neighbours in structure and some others; about 0.9% of the full set was active somewhere.
# TDP1 block – inhibitors of human tyrosyl-DNA phosphodiesterase TDP1. Potency, µM (titrated, usually from 130 µM), for inactives: at the top dose activity change, negative = inhibition, actives largely listed as inhibitors. recombinant TDP1, AlphaScreen DNA substrate cleavage. AID 485290. 350,000 tested, 0.28% active. Q9NUW8; further: nearly all actives have a fitted effect of over 40% in size
#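 Signal: AlphaScreen proximity between streptavidin donor and anti-FITC acceptor beads on intact substrate. Reaction: Tdp1 1 nM, substrate 15 nM final, 5 min RT after 15 min compound preincubation.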
# APE1 inh – blocks human APE1 abasic DNA cleavage. P27695. recombinant APE1, TAMRA/BHQ-2 abasic DNA cleavage fluorescence. Potency, µM (series often up to 65.8 µM), for the others: at the highest dose activity change, negative = inhibition, actives largely listed as inhibitors. 350,000 tested, 0.35% active. AID 2517;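 further: plate controls were vehicle for no effect and reference inhibitor for full effect; nearly all actives have a fitted effect of over 55% in size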
# Target sequence (P27695 whole entry, looked up): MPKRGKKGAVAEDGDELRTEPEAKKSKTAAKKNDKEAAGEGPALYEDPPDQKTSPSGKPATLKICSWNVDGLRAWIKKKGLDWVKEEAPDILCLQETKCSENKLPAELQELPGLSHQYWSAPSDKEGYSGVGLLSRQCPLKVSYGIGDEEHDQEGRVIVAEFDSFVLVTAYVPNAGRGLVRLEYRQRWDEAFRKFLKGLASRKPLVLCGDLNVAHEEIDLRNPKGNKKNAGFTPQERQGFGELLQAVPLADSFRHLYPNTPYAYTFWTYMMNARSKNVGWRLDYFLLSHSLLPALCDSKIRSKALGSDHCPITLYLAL
#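 Step 1: APE1 (0.75 nM) with compound, 15 min RT. Step 2: add 50 nM fluorophore/quencher THF duplex. Step 3: three fluorescence reads 60 s apart (525/598 nm); read 3 minus read 1 = reaction progress.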
# KAT2A inh – inhibitors of human GCN5L2 histone acetyltransferase; Q92830; GCN5L2 HAT assay, ThioGlo1 CoA-SH fluorescence; Potency, µM (highest dose often 58.9 µM), for inactives: at the top dose activity change, negative = inhibition, most hits filed as inhibitors; 390,000 tested, 0.21% active; AID 504327
#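 ThioGlo1-coupled HAT assay: 20nM GCN5L2, 70uM acetyl-CoA, 75uM H3(1-25) peptide, pH 7.5. Fluorescence read at 340/540nm at start and after 20 min at room temperature.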
# RECQ1 inh-1 – blocks DNA unwinding by human RECQ1. P46063. RECQ1 DNA unwinding, red fluorescence kinetic read. Potency, µM (titrated, usually from 57.3 µM), for the others: at the top dose activity, negative = inhibition, usual class: inhibitors. 240,000 tested, 0.54% active. AID 2549;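 further: plate controls were vehicle for no effect and no enzyme for full effect; nearly all actives have a fitted effect of over 30% in size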
#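 RECQ1T1 50 nM; forked duplex (20 bp + 30-nt ss tails) 200 nM, ATP 2 mM final; pH 8.0, 2 mM MgCl2, 2.5 ug/ml poly(dI-dC); 15 min compound preincubation; discontinuous kinetic read over 2 h at RT.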
# Lamin A splicing – changes lamin A minigene splicing in HeLa cells. HeLa LMNA splicing GFP/RFP minigene ratio, 48 h. Potency, µM (titrated, usually from 46.1 µM), without a hit: top-dose ratio change, negative = inhibition, most hits filed as inhibitors. 200,000 tested, 0.01% active. AID 1487; active means well fitted inhibition curve with a large enough effect in the signal ratio, with a control signal flat, not every such curve was filed as active; inconclusive means small, poorly fitted or top-dose-only effect, or effect the other way, or a change in a side signal; the % refers to the signal ratio
#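 S3 HeLa cells stably expressing lamin A-EGFP splicing minigene plus DsRed2, 600 cells/well, 48 h compound exposure at 37C. Laser-scanning cytometry; analysed as GFP (500-530 nm)/RFP (575-640 nm) total intensity ratio; 0.5% DMSO vehicle.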
# BLM helicase inh – blocks DNA unwinding by human BLM helicase; P54132; recombinant BLM DNA unwinding, fluorescence dequenching; Potency, µM (top dose mostly 56.1 µM), for inactives: at the top dose activity change, negative = inhibition, hits mostly inhibitors; 350,000 tested, 0.2% active; AID 2528;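 further: plate controls were vehicle for no effect and no enzyme for full effect; nearly all actives have a fitted effect of over 35% in size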
# RECQ1 conf – confirmation of human RECQ1 helicase inhibitors; Potency, µM (titrated, usually from 229 µM), inactives show at the top dose activity change, negative = inhibition, actives largely listed as inhibitors; 610 tested, 28% active; shares compounds with RECQ1 inh-1; RECQ1 helicase DNA unwinding, fluorescence; further: nearly all actives have a fitted effect of over 45% in size
# RECQ1 ADP FP – ADP displacement flagged in RECQ1 inhibitor counter-screen; ADP fluorescence polarization displacement counterscreen; 530 tested, 27% active; shares compounds with RECQ1 inh-1; Potency, µM (top dose mostly 228 µM), for the others: at the highest dose activity change, negative = inhibition, actives largely listed as inhibitors; further: nearly all actives have a fitted effect of over 45% in size
# RECQ1 inh-2 – confirmation of human RECQ1 helicase inhibitors | 1,100 tested, 15% active | Potency, µM (series often up to 119 µM), inactives show at the top dose activity, negative = inhibition, hits mostly inhibitors | AID 504841 | recombinant RECQ1 DNA unwinding, red fluorescence | shares compounds with RECQ1 inh-1; further: nearly all actives have a fitted effect of over 50% in size
# * marks the source's active call; other numbers are inactive results; i = inactive; u = inconclusive; x = no result shown; [ ] = dose if it differs, or a comment. Unless noted, the call rests on the fitted dose curve; in most records, active means well fitted curve in the direction sought with a large enough effect; inconclusive means small, poorly fitted or top-dose-only effect, or another doubt; inactive means no such curve, though single readings can be large; an effect the other way counts as inactive or inconclusive. Unless noted, on the % scale 0 is the no-effect control and ±100 the full control effect; potency means the concentration at half of the fitted maximal effect.
SMILES,TDP1 block,APE1 inh,KAT2A inh,RECQ1 inh-1,Lamin A splicing,BLM helicase inh,RECQ1 inh-2,others
COc1ccc(CN(C(=O)/C=C/c2ccco2)C2CCS(=O)(=O)C2)cc1 (configuration not stated),-1.2%,u,-17.2%,u,x,-23.6%,u,
COC(=O)C1=C(C(=O)OC)[C@@H]2N(Cc3ccccc3)c3ccccc3[C@@]23C[C@@H](C(=O)OC)N=C3N1,10.1%[12.3 µM],-3.1%[12.4 µM],-14.4%,u,-4.7%[9.22 µM],-0.1%[12.4 µM],-8.4%,
C=C1c2cccc(O)c2C(O)=C2C(=O)[C@]3(O)C(O)=C(C(N)=O)C(=O)[C@@H](N(C)C)[C@@H]3[C@@H](O)[C@H]12,x,2.51µM*,-11.7%,7.94µM*,x,-11.1%,-6.8%,RECQ1 conf=u;RECQ1 ADP FP=7.08µM*
Cc1c(CC(C)(C)C(=O)O)n(Cc2ccc(Cl)cc2)c2ccc(F)cc12,16.7%,-11.6%,x,-10.6%,x,-0.7%,x,
CC(C)[C@@H]1CC[C@@H](C)C[C@@H]1P(=O)(c1ccccc1)c1ccccc1,x,x,-2.3%,x,x,x,x,
COc1ccc(-c2ccc(OC)c(C3C4C=CCCC4(C)C(=O)N3Cc3ccccc3)c2)cc1 (configuration not stated),8.5%,-6.8%,x,-10.5%,x,-2.7%,x,
COc1ccccc1/C=C/C=N/n1c(-c2n[nH]c3c2CCC3)n[nH]c1=S,3.5%,3.0%,-25.5%,-1.7%,x,-14.5%,x,
COc1ccc(N(CC(=O)N2c3ccccc3CC2C)S(=O)(=O)c2c(C)noc2C)cc1 (configuration not stated),1.1%,7.9%,-9.5%,u,u,-15.1%,-17.8%,
COc1ccc(NC(=O)CN(C)C(=O)c2cccc(Oc3ccccc3)c2)cc1,2.7%,-8.8%,2.1%,x,x,x,x,
Cc1nnc(SCC(=O)Nc2nc(-c3ccccc3)cs2)n1N,1.0%,-4.0%,-11.0%,i,10.6%,-1.9%,x,
CNc1ccc(Br)cc(C(=O)/C=C/c2ccc3c(c2)OCO3)c1=O,-9.8%,u,0.4%,u,u,-22.7%,u,
CC(=O)C(Sc1ccc2nnc(-c3ccc(C)cc3)n2n1)C(C)=O,2.1%,-14.7%,-1.4%,u,-15.2%,-5.9%,u,
COc1ccc(NC(=O)/C(Cl)=C(/Cl)S(=O)Cc2ccc(Cl)cc2)cn1 (configuration not stated),4.9%,8.6%,-19.9%,35.5µM*,u,-16.7%,-32.7%,
COc1ccc(NC(=O)C(C)(C)Oc2ccc(Cl)cc2)cn1,-0.4%[56.1 µM],26.7%,2.5%,x,x,x,x,
Cc1cc(C)cc(NC(=O)c2nnn(Cc3cc(C)ccc3C)c2N)c1,3.3%,2.8%,-6.7%,1.78µM*,-0.3%,-8.9%,-18.0%,RECQ1 conf=u;RECQ1 ADP FP=u
C/C(=N\NC(=O)CSCc1ccc([N+](=O)[O-])cc1)c1cccc(Br)c1,7.9%,11.2%,-6.6%,1µM*,u,-0.8%,x,RECQ1 conf=-4.2%[114 µM]
Cc1cc(C)n(CCc2nc(-c3ccco3)cs2)n1,x,u,-22.9%,35.5µM*,6.0%,u,u,
COc1ccc(CCNC(=O)Cc2c(C)c3c(cc(C)c4c(C)coc43)oc2=O)cc1,0.0%,x,-3.4%,x,x,2.2%,x,
O=c1[nH]c(=O)n(Cc2ccccc2)c2nc(-c3ccco3)cc(C(F)(F)F)c12,3.0%,-5.6%,-1.6%,-15.0%,u,-0.1%,x,
Cc1ccc(S(=O)(=O)NCC(=O)N(CC(=O)NCC2CCCO2)Cc2ccccc2)cc1 (configuration not stated),6.7%,-1.9%,2.4%,i,13.2%,-0.5%,x,
